# A number with no mark means an inactive call. No rule for the calls is given here.
# Target: Pantothenate synthetase (Mycobacterium tuberculosis (strain ATCC 25618 / H37Rv)) (UniProt P9WIL5)
# Test: Recombinant Mtb pantothenate synthetase (PanC) inhibitors, coupled enzyme, confirmatory (AID 375);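 also: 0% = full reaction with vehicle and 100% = no enzyme background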
# Conditions: coupled enzyme assay; at 10 µM, stronger effect = higher value
# Pantothenate synthetase (Mycobacterium tuberculosis (strain ATCC 25618 / H37Rv)), sequence (P9WIL5 whole entry, looked up): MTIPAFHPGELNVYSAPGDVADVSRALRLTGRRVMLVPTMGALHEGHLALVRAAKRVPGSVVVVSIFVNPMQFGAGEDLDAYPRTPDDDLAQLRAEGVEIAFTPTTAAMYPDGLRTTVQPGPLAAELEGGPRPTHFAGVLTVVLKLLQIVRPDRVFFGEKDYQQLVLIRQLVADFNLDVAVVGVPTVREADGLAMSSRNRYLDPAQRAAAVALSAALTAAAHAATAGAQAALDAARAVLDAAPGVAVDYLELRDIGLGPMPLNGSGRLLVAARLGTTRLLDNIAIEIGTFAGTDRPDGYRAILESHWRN
row,Compound,inhibition
1,COc1ccc2nc(NC(=O)C3CCCN(S(=O)(=O)c4cccc5nsnc45)C3)sc2c1 (stereo not given),5%
2,CC(=O)C1=C(C)NC(=O)NC1c1cccc(O)c1 (stereo not given),8%
3,Cc1ccc(N2CCN(C(=O)c3ccccc3Br)CC2)c(C)c1,6%
4,COc1nc(OC)nc(N2CCC(C(=O)NCc3cccs3)CC2)n1,0%
5,Cc1cc(=O)n2nc(-c3ccccc3)sc2n1,0%
6,COc1cccc(C2C(C(N)=O)=C(C)Nc3nc(-c4ccccc4Cl)nn32)c1 (stereo not given),0%
7,O=C(CSc1nc2ccccc2o1)N1CCN(c2ccc(Cl)cc2)CC1,0%
8,COc1ccc(/C=N/n2c(SC)nnc2-c2ccccc2)cc1C,0%
9,CCCCSCCCNC(=O)CS(=O)Cc1nc(-c2cccc(C)c2)oc1C (stereo not given),6%
10,Fc1cc(F)c(F)c(SCCc2ccncc2)c1F,0%
11,Cc1nn(-c2ccc(F)cc2)c2nc(N)c(C#N)c(-c3cccs3)c12,6%
12,CCOC(=O)N1CCN(C(=O)c2ccc(N3C(=O)CCC3=O)cc2)CC1,0%
13,Cc1csc(NC(=O)Nc2cccc(Cl)c2)n1,0%
14,Cc1cc2nc(-c3ccco3)cc(C(F)(F)F)n2n1,0%
15,Cc1cccc(COc2ccc(/C(O)=C3\C(=O)C(=O)N(CCN(C)C)C3c3ccncc3)cc2)c1 (stereo not given),13%
16,N#CC(C(=O)c1ccco1)c1ccccn1 (stereo not given),3%
17,NC(=O)c1cccc(S(=O)(=O)N2CCCCC2)c1,0%
18,Cc1cc(NC(=O)CSc2nc(CCC3CCCC3)nc3ccccc23)no1,3%
19,Cn1c(C(=O)NCC2CCCO2)cc2c(=O)[nH]c3ccccc3c21 (stereo not given),8%
20,O=C(NCCN1CCOCC1)C1CC(=O)N(c2ccc(F)c(Cl)c2)C1 (stereo not given),7%

row,Compound,inhibition
1,O=C(NCCc1c[nH]c2ccccc12)c1cnc2n(c1=O)CCS2,1%
2,CCSCCC(NC1=CC(=O)CC(C)(C)C1)C(=O)O (stereo not given),0%
3,COc1ccc(N2CCN(C(=O)CN3C(=O)C4CC=CCC4C3=O)CC2)cc1 (stereo not given),0%
4,CCOC(=O)C1CCN(C(=O)CCCCn2c(=O)[nH]c3ccccc3c2=O)CC1,2%
5,Cc1cc(C(=O)Nc2nc3c(s2)CCCC3)cs1,0%
6,Cc1nn(-c2ccccc2)c2c1C(=O)NC(=O)C(C)(C)C2,0%
7,O=C(CCN1C(=O)c2ccccc2C1=O)N1CCN(C(=O)c2ccccc2)CC1,0%
8,CCCCc1noc2c1/C(=N\O)CC(c1ccccc1)C2 (stereo not given),3%
9,O=C1CC(Cc2ccccc2)C(=O)N1CCCn1ccnc1 (stereo not given),0%
10,CCCC(=O)n1nc(-c2ccc(OC)cc2)nc1N,2%
11,Cc1ccc(C(C(=O)NC(C)(C)C)N(C(=O)c2csnn2)c2cccc(F)c2)o1 (stereo not given),0%
12,O=C(Nc1ccc2c(c1)OCO2)C(c1ccccc1)N1CCC2(CC1)OCCO2 (stereo not given),0%
13,NC(=O)CCS(=O)(=O)CCN1CCCCC1,0%
14,O=C(CN1C(=O)c2ccccc2C1=O)Nc1ccc(S(=O)(=O)NCC2CCCO2)cc1 (stereo not given),0%
15,N=c1sc2ccccc2n1-c1ccccc1,3%
16,O=C(CSc1nnc(NC(=O)C2CCC2)s1)NC1CC1,0%
17,COc1ccc(OCC(=O)Nc2ccc(N3CCOCC3)c(Cl)c2)cc1,0%
18,O=C(CSc1nc(N2CCCCC2)nc(N2CCCCC2)n1)Nc1nccs1,0%
19,CC(=O)C1=C(O)C(=O)N(Cc2ccco2)C1c1ccc2c(c1)OCO2 (stereo not given),3%
20,Nc1nc(N)c2nc(-c3ccccc3)c(N)nc2n1,0%
